From the supplement of paper PMC8371130
Structures can show the parent of a compound that is named as a salt.

test system: HL-1; assay: relative cell viability (CellTiter-Glo) vs DMSO control (% of DMSO control); higher = more viable cells; settings: oxygen condition: normoxia 72 h; 5000 nM
Method in brief: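 Compounds at 40, 200, 1000 or 5000 nM in 0.01% DMSO were added to HL-1 mouse atrial cardiomyocytes plated at 1000 cells per well in 384-well plates. The next day, cells were exposed to 1% O2 for 48 h and then reoxygenated for 24 h, or left in normoxia for the same time. Viability was read with CellTiter-Glo luminescence and normalised to vehicle-treated controls.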

| Structure (SMILES) | relative cell viability |
| --- | --- |
| NC(=O)NO [Hydroxyurea] | 110 |
| Cc1onc(-c2ccccc2)c1C(=O)N[C@@H]1C(=O)N2[C@@H]1SC(C)(C)[C@@H]2C(=O)O [Oxacillin sodium monohydrate] | 109 |
| CC(C)(C(=O)O)c1ccc(C(O)CCCN2CCC(C(O)(c3ccccc3)c3ccccc3)CC2)cc1 (stereo not drawn) [Fexofenadine HCl] | 110 |
| CN(C)CCCN1c2ccccc2CCc2ccccc21 [Imipramine HCl] | 111 |
| CCC[C@H](N[C@@H](C)C(=O)N1[C@H](C(=O)O)C[C@@H]2CCCC[C@@H]21)C(=O)OCC [Perindopril Erbumine] | 114 |
| COc1ccccc1OCCNCC(O)COc1cccc2[nH]c3ccccc3c12 (stereo not drawn) [Carvedilol] | 107 |
| NCC(=O)CCC(=O)O [5-Aminolevulinic acid hydrochloride] | 113 |
| CCNC(=O)CCC/C=C\C[C@@H]1[C@@H](/C=C/[C@@H](O)CCc2ccccc2)[C@H](O)C[C@@H]1O [Bimatoprost] | 107 |
| Nc1nnc(-c2cccc(Cl)c2Cl)c(N)n1 [Lamotrigine] | 117 |
| CNCC[C@@H](Oc1ccccc1C)c1ccccc1 [Atomoxetine HCl] | 119 |
| Clc1ccc2nsnc2c1NC1=NCCN1 [Tizanidine HCl] | 111 |
| CC(C)c1c(C(=O)Nc2ccccc2)c(-c2ccccc2)c(-c2ccc(F)cc2)n1CC[C@@H](O)C[C@@H](O)CC(=O)O [Atorvastatin calcium] | 19.9 |
| C[C@@H]1CCN(C(=O)CC#N)C[C@@H]1N(C)c1ncnc2[nH]ccc12 [Tofacitinib citrate] | 103 |
